# Hits are enriched below; roughly 1.1% of the tested compounds scored in any of these assays.
# HTR5A inv ctr = HTR5A inverse agonism, opioid heterodimer counter-screen; HTR5A cell line, luminescence; inhibition, % at 9.3 µM; 340,000 tested, 0.083% active; AID 504634; in the data active = inhibition mostly above about 23%, no sharp cut-off; inactive = mostly below about 18%
# Target sequence (P47898 whole entry, looked up): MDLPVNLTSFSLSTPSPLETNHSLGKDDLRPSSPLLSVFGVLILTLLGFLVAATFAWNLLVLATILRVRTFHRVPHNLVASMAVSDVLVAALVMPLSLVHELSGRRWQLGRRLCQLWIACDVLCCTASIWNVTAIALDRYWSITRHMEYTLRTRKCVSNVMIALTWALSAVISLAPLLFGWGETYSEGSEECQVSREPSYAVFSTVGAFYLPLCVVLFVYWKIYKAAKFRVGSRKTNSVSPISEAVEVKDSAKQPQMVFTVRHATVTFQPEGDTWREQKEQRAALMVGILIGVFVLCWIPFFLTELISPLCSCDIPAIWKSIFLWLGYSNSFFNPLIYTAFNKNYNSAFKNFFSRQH
# MOR-DOR ag = OPRM1-OPRD1 heterodimerization agonism | activation, % at 9.3 µM | 340,000 tested, 0.3% active | cells, luminescence | P35372+P41143
# OPRM1-OPRD1 inv = mu-delta opioid heterodimer inverse agonism | P35372+P41143 | cell-based MOR-DOR heterodimer luminescence | inhibition, % at 9.3 µM | 340,000 tested, 0.21% active; in the data active = inhibition above about 22%, passing the limit was not always enough
# HTR5A ag = counter-screen for OPRM1-OPRD1 agonists: human HTR5A agonism. activation, % at 9.3 µM. 340,000 tested, 0.61% active. HTR5A agonist assay, luminescence, cell-based. AID 504692; in the data active = activation mostly above about 9.5%, no sharp cut-off; inactive = mostly below about 7.6%
# MOR-DOR ag conf = OPRM1-OPRD1 heterodimer agonism, confirmation; shares compounds with MOR-DOR ag; cells, MOR-DOR heterodimerization, luminescence complementation; activation, % at 9.3 µM; 830 tested, 45% active; AID 504904
# HTR5A ag ctr2 = HTR5A agonism, opioid heterodimer counter-screen; shares compounds with MOR-DOR ag; HTR5A agonist counterscreen, cell luminescence; activation, % at 9.3 µM; 830 tested, 8% active; AID 504905; in the data active = activation above about 17%
# A number is an active result; - = inactive; . = no result shown. Rule as the data show it, unless noted: active = activation above about 18%; inactive = the rest.
SMILES,HTR5A inv ctr,MOR-DOR ag,OPRM1-OPRD1 inv,HTR5A ag,MOR-DOR ag conf,HTR5A ag ctr2
CCOc1cc2c(cc1OCC)-n1cccc1C(c1cc(C)c(OC)cc1C)NC2 (centres undefined),-,-,-,-,.,.
CCCCn1c(NS(=O)(=O)c2ccc(C)cc2)c(C(=O)OCC)c2nc3ccccc3nc21,-,-,-,-,.,.
COc1ccc2c(c1)NP(=S)(Oc1ccccc1)N2 (centres undefined),-,-,-,9.4,.,.
CC(=O)OC1C=CC2[C@H]3Cc4ccc(O)c5c4[C@@]2(CCN3C)C1O5 (some centres undefined),-,282,-,-,-,-
COc1ccc2c3c1OC1[C@H](O)CCC4[C@@H](C2)N(C)CC[C@]314 (some centres undefined),-,46,-,-,-,-
CN(C)C1(CNC(=O)Cc2ccccc2F)CCCCC1,-,-,-,-,.,.
CC12CCC3C(CCC4CC(=O)OCC43C)C1CCC2O (centres undefined),-,-,-,-,.,.
CCOP(=O)(OCC)c1cccc(O)c1,-,-,-,-,.,.
CNC(=S)N1CCn2cccc2C1c1cccnc1 (centres undefined),-,-,-,10,.,.
Cc1cccc(-n2c(C)nc3ccc(Cl)cc3c2=O)c1,-,-,-,-,.,.
CC1OC(OC2C=C3CCC4C(CCC5(C)C(c6ccc(=O)oc6)CCC45O)C3(C)CC2)C(O)C(OC2OC(CO)C(O)C(O)C2O)C1O (centres undefined),-,92,-,26,-,-
CCCCn1c(NC(=O)c2ccc(Br)o2)c(C(=O)OCC)c2nc3ccccc3nc21,-,-,55,-,.,.
CC(C)C[C@H]1C(=O)N2CCC[C@H]2[C@]2(O)O[C@](NC(=O)[C@@H]3C=C4c5cccc6[nH]cc(c56)C[C@H]4N(C)C3)(C(C)C)C(=O)N12,-,-,-,-,.,.
CC(N)Cc1c[nH]c2ccc(Cl)cc12 (centres undefined),-,-,-,-,.,.
CCCN1CC[C@@H]2c3cc(O)ccc3CC[C@@H]21,-,-,-,-,.,.
COc1ccc(C(O)(c2ccccc2)c2ccncc2)cc1 (centres undefined),-,-,-,-,.,.
O=C(c1ccccc1F)N1C[C@H]2C[C@@H](C1)c1cccc(=O)n1C2,-,-,-,-,.,.
COC1=CC2[C@@H]3Cc4ccc(OC)c(O)c4[C@]2(CCN3C)CC1=O (some centres undefined),-,-,-,-,.,.
Clc1cccc(C2NCc3ccccc3-n3cccc32)c1 (centres undefined),-,-,-,-,.,.
CN(C(=O)Cc1ccc(Cl)c(Cl)c1)C(CN1CCCC1)c1cccc(OCC(=O)O)c1 (centres undefined),-,57,-,-,37,-
COc1ccc(C(CNC(=O)c2ccc3c(c2)CCC3)N(C)C)cc1 (centres undefined),-,400,-,-,512,-
CN(C)C(CNC(=O)Cc1c(Cl)cccc1Cl)c1ccccc1 (centres undefined),-,145,-,-,-,-
CC(=O)O[C@H]1CC[C@@]2(C)C(=CC(=O)C3C2CC[C@@]2(C)C3C[C@H](OC(C)=O)[C@@H]2OC(C)=O)C1 (some centres undefined),-,-,-,9.0,.,.
CC1CN(CC(=O)c2ccccc2Cl)CC(C)O1 (centres undefined),-,-,-,-,.,.
Cn1ncnc2c(=O)n(C)c(=O)nc1-2,-,31,-,20,.,.
SMILES,HTR5A inv ctr,MOR-DOR ag,OPRM1-OPRD1 inv,HTR5A ag,MOR-DOR ag conf,HTR5A ag ctr2
CCOC(=O)C1(c2ccccc2)CCN(CCC(=O)Nc2ccccc2OC)CC1,-,92,-,-,-,-
CC(C)C12CN3CCN(CC(C3)/C1=N\O)C2,-,-,-,12,.,.
CC1OC(OC2C(O)CC(OC3C(O)CC(OC4CCC5(C)C(CCC6C5CCC5(C)C(C7=CC(=O)OC7)C(O)CC65O)C4)OC3C)OC2C)CC(O)C1O (centres undefined),-,62,-,19,.,.
COC1CCC(OC2CC(C3(C)CCC4(CC(O)C(C)C(C(C)/C=C(\C)C(=O)C(C)CC(C)C(=O)O)O4)O3)OC3(OC(C4OC(O)(CO)C(C)CC4C)CC3C)C2C)OC1C (centres undefined),-,19,-,-,.,.
CCOC(=O)C1(c2ccccc2)CCN(CCC(=O)Nc2ccc(F)cc2)CC1,-,131,-,-,153,-
CCCCNC(=S)N1CCn2cccc2C1c1cccnc1 (centres undefined),-,-,-,-,.,.
CCCOP(=O)(O)c1c([N+](=O)[O-])cc(C(F)(F)F)cc1[N+](=O)[O-] (tested in a mixture with another compound),-,-,-,-,.,.
CN1CC[C@]23c4c5ccc(O)c4OC2C(O)C=CC3[C@H]1C5 (some centres undefined),-,.,.,-,.,-
CC(CN1CCOCC1)OC(=O)Cc1ccccc1 (centres undefined),-,-,-,-,.,.
Cc1cc(-c2ccccc2)cc(C)[n+]1Cc1ccccc1,-,53,-,-,-,-
COc1ccc(CCn2c(O)c(C=NCCN3CCCCC3)c(=O)[nH]c2=O)cc1OC,-,79,-,-,-,-
O=c1c2ccccc2nc(/C=C/c2ccccc2)n1-c1ccccc1O,-,58,-,-,.,.
CC1(C)C2CC=C(CN3CCOCC3)C1C2 (centres undefined),-,-,-,-,.,.
CC[N+](C)(CC)CCCCOc1ccc2c(c1)C(=O)c1cc(OCCCC[N+](C)(CC)CC)ccc1-2,-,-,-,-,.,.
CN1CCc2nc(SCc3ccccc3Br)c(C#N)cc2C1,-,-,-,-,.,.
O=C(c1cn(Cc2ccccc2)c2ccccc12)C1CC1,-,-,-,11,.,.
CC1=NCCc2c1[nH]c1ccccc21,-,19,-,-,-,-
COC12CCC3(CC1C(C)(O)C(C)(C)C)[C@H]1Cc4ccc(O)c5c4[C@@]3(CCN1CC1CC1)C2O5 (some centres undefined),-,.,.,-,.,53
CN1C[C@H](CNC(=O)OCc2ccccc2)C[C@@H]2c3cccc4c3c(cn4C)C[C@H]21,-,-,-,-,.,.
CCOC(=O)C1(c2ccccc2)CCN(CC(=O)Nc2cccc3ccccc23)CC1,-,24,-,-,-,-
CN(C)C1(CNC(=O)c2ccc(Cl)c(S(=O)(=O)NCc3ccco3)c2)CCCCC1,-,71,-,-,80,-
CC(CC(C)(C)N1CC1)=NNC(=O)Nc1cccc2ccccc12,-,-,-,-,.,.
O=C(Nc1ccc(Cl)cc1C(=O)c1ccccc1Cl)c1ccco1,-,-,-,-,.,.
CCC(=O)OC(Cc1ccccc1)(c1ccccc1)[C@H](C)CN(C)C (some centres undefined),-,81,-,-,80,-

# Source: PubChem BioAssay (The Scripps Research Institute Molecular Screening Center)
